Screening data deposited in PubChem by National Center for Advancing Translational Sciences (NCATS).
Most compounds without a hit are left out; they make up all but 2.7% or so of the library.
NTMT1 inh: Primary qHTS for Inhibitors of N-terminal methyltransferase 1 (NTMT1): MTaseGlo Assay | Potency, µM (titrated, usually from 114 µM), actives largely listed as inhibitors | N-terminal Xaa-Pro-Lys N-methyltransferase 1 (Homo sapiens), Q9BV86 | hit rate 2.5% among 59,000 | NTMT1 MTase-Glo SAH luminescence, purified enzyme; note: nearly all actives have a fitted effect of over 65% in size
Target sequence (Q9BV86 whole entry, looked up): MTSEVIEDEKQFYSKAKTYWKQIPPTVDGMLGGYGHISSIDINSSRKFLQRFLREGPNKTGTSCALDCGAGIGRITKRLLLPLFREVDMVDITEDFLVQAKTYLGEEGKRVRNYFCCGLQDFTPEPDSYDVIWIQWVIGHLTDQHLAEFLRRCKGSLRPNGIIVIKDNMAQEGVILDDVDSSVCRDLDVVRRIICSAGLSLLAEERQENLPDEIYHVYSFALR
HTT-AS promoter: Primary qHTS for Identification of Small Molecule Activators of Huntingtin-Antisense Promoter Activity; HEK293 HTT-AS promoter firefly luciferase reporter, 24 h; response scale: percent change from vehicle, -100% = no light; Potency, µM (highest dose often 57.5 µM), most hits filed as activators; hit rate 0.24% among 48,000; AID 1508624, 2021; note: nearly all actives have a fitted effect of over 55% in size
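Luminescence was read after Dual-Glo reagent and a 10 min room-temperature incubation. Values were normalized to vehicle (0% activity) and zero RLU (-100% activity). Reporter HEK293 cells had been exposed to compounds (up to 57.5 uM final) for 24 h.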
GALC G270D act: A Novel Cell-Based Assay to Identify Small Molecules for B -Galactocerebrosidase. hit rate 0.1% among 45,000. P54803. AID 1159614, 2016. 145M-Twi-hGALC-G270D cells (Twitcher mouse brain line with human GALC G270D), HMU-beta-Gal fluorescence, 48 h. Potency, µM (highest dose often 57.5 µM), usual class: activators; note: nearly all actives have a fitted effect of over 65% in size
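Mutant human GALC (G270D), stably expressed in a Twitcher mouse brain cell line lacking endogenous GALC, is measured in live-treated cells via 6-hexadecanoylamino-4-methylumbelliferyl-β-galactoside hydrolysis (0.1 mM final, pH 5.2) with fluorescent detection.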
HTT promoter inh: Primary qHTS for Identification of Small Molecule Inhibitors of Huntingtin Promoter Activity; Potency, µM (titrated, usually from 57.5 µM), most hits filed as inhibitors; HEK293 HTT promoter firefly luciferase reporter, 24 h; AID 1508623, 2021; hit rate 0.93% among 48,000; note: nearly all actives have a fitted effect of over 50% in size
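Quantitative HTS used concentration series of up to 57.5 uM final on HEK293 luciferase reporter cells, 24 h at 37 degrees C. Readout was Dual-Glo firefly luminescence.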
NNMT counter: Counterscreen qHTS for Inhibitors of N-terminal methyltransferase 1 (NTMT1): NNMT MTaseGlo assay. shares compounds with NTMT1 inh. NNMT MTase-Glo luminescence, SAH detection. Potency, µM (top dose mostly 57.1 µM), most hits filed as inhibitors. hit rate 10% among 120. AID 1645878, 2021
Target sequence (P40261 whole entry, looked up): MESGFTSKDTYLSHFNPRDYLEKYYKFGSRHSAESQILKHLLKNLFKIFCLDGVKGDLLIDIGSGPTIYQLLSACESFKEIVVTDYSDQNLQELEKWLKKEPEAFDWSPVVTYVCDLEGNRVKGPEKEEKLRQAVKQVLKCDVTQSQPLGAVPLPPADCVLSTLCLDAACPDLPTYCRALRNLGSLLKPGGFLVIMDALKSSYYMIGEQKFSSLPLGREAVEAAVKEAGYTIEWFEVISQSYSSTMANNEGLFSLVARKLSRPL
Numbers stand for hits; ! = a repeat was not active; [ ] = dose if it differs, or a comment. Calls come from the whole dose curve; as a rule, active = well fitted curve in the direction sought with a large enough effect; inconclusive = small, poorly fitted or top-dose-only effect, or another doubt; inactive = no such curve, though single readings can be large; an effect the other way counts as inactive or inconclusive.

CCc1cccc(C)c1NC(=O)CCS(=O)(=O)c1ccc2c(c1)oc(=O)n2C was read as NTMT1 inh 40µM, HTT-AS promoter inactive[11.5 µM], GALC G270D act inactive and HTT promoter inh inactive.
`CCOC(=O)c1cccc(NC(=O)CC(c2cc(OC)c(OC)c(OC)c2)N2Cc3ccccc3C2=O)c1` (stereo unspecified) gave NTMT1 inh 89µM, HTT-AS promoter inconclusive, GALC G270D act inactive and HTT promoter inh inactive.
`CCOC(=O)c1nn(-c2ccc(OC)cc2)c(=O)c2c(N)scc12` gave NTMT1 inh 13µM.
Screening Cc1ccc(C)c(NC(=O)NCc2ccc3c(c2)CCN3C(=O)c2ccccc2)c1 returned NTMT1 inh inactive, HTT-AS promoter inactive, GALC G270D act inactive and HTT promoter inh inconclusive.
CCCCn1c(-c2ccc(C)cc2)c(C)n2c3c(=O)n(C)c(=O)n(C)c3nc12 was read as NTMT1 inh inconclusive, HTT-AS promoter inactive, GALC G270D act inactive and HTT promoter inh inactive.
For Cc1ccc(C)c(NC(=O)Cn2cc(C(=O)c3ccco3)c3ccccc32)c1 the results were NTMT1 inh inactive, HTT-AS promoter inactive, GALC G270D act inactive and HTT promoter inh inactive.
Screening CC(=O)OC1/C(C)=C/C(=O)C(OC(C)=O)C(C)(C)/C=C/C(C)C(=O)C2(OC(C)=O)CC(C)C(OC(=O)c3ccccc3)C12 (stereo unspecified) returned NTMT1 inh inactive[12.6 µM].
`Cc1cccc(CCNC(=O)c2c[nH]c3ccc(S(=O)(=O)Nc4ccccc4F)cc3c2=O)c1` gave NTMT1 inh inactive, HTT-AS promoter inactive, GALC G270D act inactive and HTT promoter inh 22µM.
For O=C(Nc1ncc([N+](=O)[O-])s1)c1cccs1 the results were NTMT1 inh 40µM, HTT-AS promoter inactive, GALC G270D act inactive and HTT promoter inh inactive.
`CCOc1ccc(CN2CCc3nc(N4CCN(c5ncccn5)CC4)ncc3C2)cc1OC` gave NTMT1 inh inactive, HTT-AS promoter inactive, GALC G270D act inactive and HTT promoter inh inconclusive.
For COc1ccc(CCNC(=O)c2nc(SCc3ccccc3F)ncc2Cl)cc1OC the results were NTMT1 inh inactive, HTT-AS promoter inactive, GALC G270D act inactive and HTT promoter inh 18µM.
O=S(=O)(c1ccc(Cl)cc1)N1CCN(c2ccnc3cc(Cl)ccc23)CC1 was read as NTMT1 inh inactive.
For COc1cc(NC(=O)Cn2nc(C(F)(F)F)c3c2CCCC3)cc(OC)c1OC the results were NTMT1 inh inactive, HTT-AS promoter inactive, GALC G270D act inactive and HTT promoter inh 22µM.
`CCOc1ccc(NC(=O)CSc2oc(-c3ccco3)nc2S(=O)(=O)c2ccc(Cl)cc2)cc1` gave NTMT1 inh 79µM, HTT-AS promoter inactive, GALC G270D act inactive and HTT promoter inh inconclusive.
Screening CC(C)c1ccc(NC(=O)c2ccc(F)c(S(=O)(=O)N3CCCCCC3)c2)cc1 returned NTMT1 inh inactive, HTT-AS promoter inactive, GALC G270D act inactive and HTT promoter inh inconclusive.
Screening Cc1ccc2oc(-c3ccc(C)c(NC(=O)C(C)(C)Oc4ccc(Cl)cc4)c3)nc2c1 returned NTMT1 inh inactive, HTT-AS promoter 10µM, GALC G270D act inactive and HTT promoter inh inactive.
COc1ccc(S(=O)(=O)N(CCc2ccccc2)CC(=O)Nc2cc(Cl)ccc2C)cc1 was read as NTMT1 inh 4µM, HTT-AS promoter inactive, GALC G270D act inactive and HTT promoter inh inconclusive.
Screening O=C(O)c1cccc(-c2noc(-c3ccccc3F)n2)c1 returned NTMT1 inh inconclusive, HTT-AS promoter inactive, GALC G270D act inactive and HTT promoter inh 7.9µM!.
Screening Cc1ccc2nc(-c3cccc(NC(=O)CSc4ccc(Cl)cc4)c3)oc2c1 returned NTMT1 inh inactive, HTT-AS promoter inconclusive, GALC G270D act inactive and HTT promoter inh inactive.
`O=C(CCCc1nc(-c2ccc(Cl)cc2)no1)NCc1ccco1` gave NTMT1 inh inactive, HTT-AS promoter inactive, GALC G270D act inactive and HTT promoter inh inconclusive.
`CC(=O)N1c2c(cc(Br)cc2S(=O)(=O)Nc2ccccc2C)CC1C` (stereo unspecified) gave NTMT1 inh inactive, HTT-AS promoter inactive, GALC G270D act inactive and HTT promoter inh inactive.
Screening CCc1ccc(-c2nc(CS(=O)CC(=O)NCc3ccc(F)cc3)c(C)o2)cc1 (stereo unspecified) returned NTMT1 inh 89µM, HTT-AS promoter inactive, GALC G270D act inactive and HTT promoter inh inconclusive.
`Cc1ccc(O)c(NC(=O)c2ccc(Br)c(S(=O)(=O)N3CCCCC3)c2)c1` gave NTMT1 inh inactive, HTT-AS promoter inactive, GALC G270D act inactive and HTT promoter inh 20µM.
Screening O=C1C(Cc2ccc(O)cc2)N2C(=O)CCN(C(=O)NCc3ccccc3)C2CN1Cc1cccc2ccccc12 (stereo unspecified) returned NTMT1 inh inactive.
`Cc1cc(-c2nnc3n2CCC3)c(C)n1-c1ccccc1` gave NTMT1 inh inactive.
O=C(O[C@H]1[C@@H]2C=CO[C@@H](O[C@@H]3O[C@H](CO)[C@@H](O)[C@H](O)[C@H]3O)[C@@H]2[C@@]2(CO)O[C@@H]12)c1ccc(O)c(O)c1 was read as NTMT1 inh inactive.
CCOC(=O)c1ccc(N2C(=O)c3n[nH]c(-c4ccco4)c3C2c2ccc(F)cc2)cc1 (stereo unspecified) was read as NTMT1 inh inactive, HTT-AS promoter inactive, GALC G270D act inactive and HTT promoter inh inconclusive.
`CC(=O)O[C@@H]1[C@@H](O)[C@H](C)O[C@@H](O[C@H]2[C@@H]3C=CO[C@@H](O[C@@H]4O[C@H](CO)[C@@H](O)[C@H](O)[C@H]4OC(C)=O)[C@@H]3[C@@]3(CO)O[C@@H]23)[C@@H]1OC(=O)/C=C/c1ccc(O)cc1` gave NTMT1 inh inactive[12.6 µM].
Screening Fc1ccccc1CNCc1ccc(-c2ccnc3[nH]ccc23)cc1 returned NTMT1 inh inconclusive and NNMT counter inconclusive.
C=C1[C@@H]2CC[C@@]3(C)[C@H](c4ccoc4)OC(=O)C[C@]13O[C@H]1CC(=O)C(C)(C)[C@H](CC(=O)OC)[C@]12C was read as NTMT1 inh inactive.
